In PubChem BioAssay (NCI):
About 83,000 compounds went through this panel and 20% of them were active in at least one assay; those are over-represented in the sample as a whole.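 Plates (96-well) were seeded with cells, treated with compound at one concentration, and incubated for 48 hours before percent growth was determined.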

Key:
Assay in all cases: NCI-60 one-dose screen, 48 h (100 = growth as untreated, 0 = no growth, -100 = all killed)
Details in all cases: 10 µM unless noted; active = growth percent below 10; inactive = the rest
[1] = test system: NCI-H23 lung
[2] = test system: NCI-H226 lung
[3] = test system: NCI-H322M lung
[4] = test system: HOP-62 NSCLC
[5] = test system: NCI-H460 lung
[6] = test system: HOP-92 NSCLC
[7] = test system: NCI-H522 lung
[8] = test system: A549/ATCC NSCLC
[9] = test system: 786-0 renal
[10] = test system: COLO 205 colon
[11] = test system: DU-145 prostate
[12] = test system: K-562 leukemia
[13] = test system: MALME-3M melanoma
[14] = test system: MDA-MB-231 breast
[15] = test system: RXF 393 renal
[16] = test system: SF-268 CNS
[17] = test system: SF-295 CNS
[18] = test system: SF-539 CNS
[19] = test system: UACC-257 melanoma
[20] = test system: M14 melanoma

Measured: growth

CCC1S/C(=N\N=C(/C)c2ccco2)N(c2ccccc2)C1=O (stereo not given)
inactive: [1] 98.8% | [2] 122% | [3] 66.8% | [4] 106% | [5] 93.8% | [6] 40.6% | [7] 74.7% | [8] 104% | [9] 96.9% | [10] 117% | [11] 123% | [12] 120% | [13] 79.6% | [14] 118% | [15] 103% | [16] 100% | [17] 123% | [18] 107% | [19] 109% | [20] 138%

CCCCOc1nc2ccc(Cl)cc2cc1/C=C/C(=O)/C=C/c1ccc(Cl)cc1
inactive: [1] 79.8% | [2] 92.9% | [3] 95.7% | [4] 101% | [5] 103% | [6] 87.1% | [7] 74.8% | [8] 84.4% | [9] 94.1% | [10] 62% | [11] 84.7% | [12] 57% | [13] 104% | [14] 86.5% | [15] 41.6% | [16] 81% | [17] 79.5% | [18] 100% | [19] 84% | [20] 18%

CC(Cl)(CCl)CS(=O)(=O)c1ccc(Cl)cc1 (stereo not given)
inactive: [1] 101% | [2] 92.6% | [3] 100% | [4] 94.8% | [5] 107% | [6] 90% | [7] 92.9% | [8] 88.9% | [9] 102% | [10] 106% | [11] 108% | [12] 105% | [13] 114% | [14] 96.5% | [15] 93.1% | [16] 101% | [17] 100% | [18] 107% | [19] 86.7% | [20] 104%

CCCCOc1c(N)cccc1C(=O)OCCN(CC)CC
inactive: [1] 97.1% | [2] 99.8% | [3] 80.7% | [4] 104% | [5] 105% | [6] 95.7% | [7] 76.5% | [8] 97.4% | [9] 102% | [10] 109% | [11] 103% | [12] 80.4% | [13] 100% | [14] 99.3% | [15] 100% | [16] 95.1% | [17] 103% | [18] 104% | [19] 100% | [20] 99.5%

COc1cc(/C=C/C(=O)c2c(C)[n+]([O-])c3ccccc3[n+]2[O-])ccc1O
inactive: [1] 95.5% | [2] 98.5% | [3] 99.4% | [4] 125% | [5] 91.4% | [6] 42.2% | [7] 71% | [8] 103% | [9] 62.4% | [10] 121% | [11] 101% | [12] 85.2% | [13] 103% | [14] 81.5% | [15] 111% | [16] 95.5% | [17] 89.3% | [18] 100% | [19] 98.9% | [20] 103%

C[C@@H]1CC2C3C[C@H](F)C4=CC(=O)C=C[C@]4(C)[C@@]3(F)[C@@H](O)C[C@]2(C)[C@@]1(O)C(=O)CO (stereo not given in full)
inactive: [1] 105% | [2] 70.5% | [3] 94.6% | [4] 101% | [5] 96.2% | [6] 80% | [7] 91.9% | [8] 68% | [9] 109% | [10] 99.3% | [11] 80.8% | [12] 107% | [13] 84.7% | [14] 95.1% | [15] 120% | [16] 88.8% | [17] 116% | [18] 83.2% | [19] 88.4% | [20] 93.5%

CN[C@@H](CCCNC(N)=NC/C=C(/C)CCC=C(C)C)C(=O)N(C)[C@@H](CCCNC(N)=NCC=C(C)C)C(=O)N[C@H](C)[C@H](OS(=O)(=O)O)c1ccc(OS(=O)(=O)O)c(COS(=O)(=O)O)c1
inactive: [1] 99.9% | [2] 89.1% | [3] 102% | [4] 102% | [5] 110% | [6] 100% | [7] 83.9% | [8] 89.7% | [9] 97.1% | [10] 108% | [11] 108% | [12] 110% | [13] 117% | [14] 95.5% | [15] 102% | [16] 101% | [17] 112% | [18] 104% | [19] 92.5% | [20] 105%

COC(=O)c1ccc2c(c1)Oc1ccc(Cl)cc1-c1cc(C)nn1-2
inactive: [1] 78.1% | [2] 37.4% | [3] 81.9% | [4] 37.6% | [5] 14% | [6] 61.1% | [7] 82.3% | [8] 40.5% | [9] 69.5% | [10] 69.6% | [11] 82.3% | [12] 89.5% | [13] 80% | [14] 60.7% | [15] 91.8% | [16] 80.5% | [17] 24.6% | [18] 68.4% | [19] 108% | [20] 89%
